Bioassay records: PubChem BioAssay, National Center for Advancing Translational Sciences (NCATS)
Pol iota inh = inhibitors of human DNA polymerase iota; Q9UNA4; Pol iota fluorescent replication assay, 10 min; Potency, µM (series often up to 115 µM), without a hit: at the highest dose activity, negative = inhibition, most hits filed as inhibitors; 1% of 390,000 active
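Fluorescent replication assay read twice, at 0 min and 10 min after adding 50 nM (final) substrate. Enzyme (10 nM) and compounds were first incubated 15 min at room temperature; enzyme-free buffer wells were negative controls.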
Pol eta inh = DNA polymerase eta (human) inhibition. 1.2% of 390,000 active. Potency, µM (top dose mostly 114 µM), without a hit: top-dose activity change, negative = inhibition, actives largely listed as inhibitors. recombinant Pol eta, fluorescent DNA replication assay; further: on the % scale 0 is the no-effect control and ±100 the full control effect
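Fluorescent replication assay: 50 nM final substrate added after a 15 min room-temperature compound preincubation with 10 nM enzyme. Signal taken at 0 min and again at 10 min.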
L3MBTL1 block = blocks human L3MBTL1; AID 485360; Potency, µM (top dose mostly 57.1 µM), for inactives: at the highest dose activity, negative = inhibition, usual class: inhibitors; Q9Y468; 0.66% of 230,000 active; AlphaScreen L3MBTL1–H3K9me1 peptide binding; further: on the % scale 0 is the no-effect control and ±100 the full control effect; nearly all actives have a fitted effect of over 60% in size
Target sequence (Q9Y468 whole entry, looked up): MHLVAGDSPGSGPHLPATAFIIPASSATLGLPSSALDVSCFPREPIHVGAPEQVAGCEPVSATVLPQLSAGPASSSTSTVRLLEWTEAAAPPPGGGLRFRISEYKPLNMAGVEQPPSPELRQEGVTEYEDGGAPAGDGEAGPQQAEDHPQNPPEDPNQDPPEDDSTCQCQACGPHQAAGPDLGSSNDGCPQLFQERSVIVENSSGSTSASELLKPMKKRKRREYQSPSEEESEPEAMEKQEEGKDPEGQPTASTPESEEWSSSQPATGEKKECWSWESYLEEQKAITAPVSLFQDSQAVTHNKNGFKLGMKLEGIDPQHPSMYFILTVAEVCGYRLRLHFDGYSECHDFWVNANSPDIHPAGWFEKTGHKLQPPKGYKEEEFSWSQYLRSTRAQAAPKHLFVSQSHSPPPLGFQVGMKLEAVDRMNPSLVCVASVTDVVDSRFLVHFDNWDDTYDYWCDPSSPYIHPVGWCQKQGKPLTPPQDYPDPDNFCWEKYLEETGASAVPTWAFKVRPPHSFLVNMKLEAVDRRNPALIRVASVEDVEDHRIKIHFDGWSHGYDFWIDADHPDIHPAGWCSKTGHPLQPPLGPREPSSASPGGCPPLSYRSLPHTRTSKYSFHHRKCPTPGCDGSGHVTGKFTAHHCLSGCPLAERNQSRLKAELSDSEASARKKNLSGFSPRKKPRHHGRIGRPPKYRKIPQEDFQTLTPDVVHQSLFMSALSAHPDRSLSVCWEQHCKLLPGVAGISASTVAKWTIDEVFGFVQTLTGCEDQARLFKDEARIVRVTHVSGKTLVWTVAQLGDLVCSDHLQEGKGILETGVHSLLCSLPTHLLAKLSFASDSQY
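L3MBTL1 (50 nM) pre-complexed 30 min with biotinylated H3(1-15)K9me1 peptide (75 nM), then compounds added for 30 min at room temperature; AlphaScreen streptavidin donor/nickel chelate acceptor beads (10 ug/mL final) read after 30 min dark incubation.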
APE1 inh = blocks human APE1 abasic DNA cleavage; P27695; recombinant APE1, TAMRA/BHQ-2 abasic DNA cleavage fluorescence; Potency, µM (doses to about 65.8 µM), inactives show at the top dose activity change, negative = inhibition, most hits filed as inhibitors; 0.35% of 350,000 active; AID 2517;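 further: plate controls were vehicle for no effect and reference inhibitor for full effect; nearly all actives have a fitted effect of over 55% in size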
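Kinetic fluorescence read (525 ex/598 em nm, three reads 60 s apart) of AP-site incision; signal = third minus first read. Enzyme 0.75 nM, dual-labelled THF duplex 50 nM, compound preincubation 15 min RT.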
POLB inh = blocks human DNA polymerase beta activity | P06746 | Pol beta primer extension/strand displacement, fluorescence kinetic | Potency, µM (series often up to 114 µM), for inactives: at the top dose activity change, negative = inhibition, most hits filed as inhibitors | 1.3% of 340,000 active; further: on the % scale 0 is the no-effect control and ±100 the full control effect
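Curves were derived by four-parameter Hill fits of normalized qHTS data. The kinetic fluorescent primer-extension read was taken at 0 and 10 min after 50 nM substrate, following a 15 min room-temperature preincubation of 10 nM enzyme with compounds.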
POLK inh = inhibitors of human DNA polymerase kappa; Q9UBT6; purified Pol kappa, fluorescent DNA synthesis assay, 10 min; Potency, µM (highest dose often 107 µM), inactives show at the highest dose activity, negative = inhibition, hits mostly inhibitors; 0.53% of 400,000 active; AID 588579; further: on the % scale 0 is the no-effect control and ±100 the full control effect
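Enzyme at 10 nM met test compounds for 15 min at room temperature. Substrate addition (50 nM final) began the reaction, which was monitored by fluorescence at 0 and 10 min.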
The depositor's hits bear a star; [ ] = another dose, or the depositor's remark. An excerpt weighted towards active compounds, which were near 2.5% of everything screened. The call rests on the fitted dose curve; in most records, active means well fitted curve in the direction sought with a large enough effect; inconclusive means small, poorly fitted or top-dose-only effect, or another doubt; inactive means no such curve, though single readings can be large; an effect the other way counts as inactive or inconclusive. Potency means the concentration at half of the fitted maximal effect.

`CC(=O)[O-].CC(=O)[O-].O.O.O.[Pb+2]` gave APE1 inh -3%.
`Oc1c(Cl)cc(Cl)cc1CN1CCN(Cc2ccccc2)CC1` gave Pol iota inh 32µM*, Pol eta inh -5%, L3MBTL1 block 2%, APE1 inh -9%, POLB inh 11% and POLK inh -13%.
`Oc1c(C(Nc2cccnc2)c2ccccc2F)ccc2cccnc12` (configuration not stated) gave Pol iota inh 51% and POLK inh 0%.
Screening CCOC(=O)c1ccc(NC(=O)c2c(O)[nH]c(=O)[nH]c2=O)cc1 returned Pol iota inh 0%, Pol eta inh inconclusive, L3MBTL1 block 7.1µM*, APE1 inh -3%, POLB inh 20µM* and POLK inh 1%.
For O=C1NC(=O)N(Cc2ccccc2Cl)C(=O)/C1=C/c1cccs1 the results were Pol iota inh inconclusive, Pol eta inh inconclusive, APE1 inh -4%, POLB inh 7% and POLK inh -21%.
`O=C(O)CSCC(=O)N(Cc1ccccc1)c1nc(-c2ccccc2)c(-c2ccccc2)s1` gave Pol iota inh 50µM*, Pol eta inh inconclusive, APE1 inh -24%, POLB inh 50µM* and POLK inh inconclusive.
`O=C1NC(=O)C(=Cc2ccc(Sc3ccccc3)o2)C(=O)N1` gave Pol iota inh inconclusive, Pol eta inh inconclusive, L3MBTL1 block -6%, APE1 inh 22%, POLB inh 17% and POLK inh -3%.
Screening CN1CCN(c2ccc([N+](=O)[O-])c3no[n+]([O-])c23)CC1 returned Pol iota inh 18µM*, Pol eta inh 89µM*, APE1 inh -10%, POLB inh -24% and POLK inh -15%.
c1ccc2nc3ccccc3cc2c1 was read as Pol iota inh inconclusive, APE1 inh -3% and POLK inh -10%[60.1 µM].
Screening CC[C@@]1(O)C(=O)OCc2c1cc1n(c2=O)Cc2cc3c(N)cccc3nc2-1 returned Pol iota inh inconclusive, Pol eta inh 22µM*, APE1 inh inconclusive, POLB inh 50µM* and POLK inh 79µM*.
For N=C1/C(=C/c2ccc(OC(=O)c3ccco3)cc2)C(=O)N=C2SC=CN12 the results were Pol iota inh 89%, Pol eta inh inconclusive, L3MBTL1 block 2%[11.4 µM], APE1 inh -1%, POLB inh inconclusive and POLK inh -7%.
Screening COC(=O)C1=C(c2ccc3ccccc3c2)C[C@@H]2CC[C@H]1N2C(=O)NCc1ccco1 returned Pol iota inh -28%, Pol eta inh 35µM*, L3MBTL1 block -25%, APE1 inh -7% and POLK inh inconclusive.
For CCOC(=O)c1c(-n2c(C)cc(/C=C3\C(=O)NC(=O)N(C)C3=O)c2C)sc2c1CCCC2 the results were Pol iota inh 14µM*, Pol eta inh 79µM*, L3MBTL1 block -2%, APE1 inh -3%, POLB inh 16% and POLK inh -10%.
For Oc1c(Cl)cccc1Cl the results were APE1 inh 4%.
`COc1ccc(N2C(=O)/C(=C/c3cc(C)n(-c4ccc(C)cn4)c3C)C(=O)NC2=S)c(OC)c1` gave Pol iota inh 1%, Pol eta inh inconclusive, L3MBTL1 block inconclusive, APE1 inh -4%, POLB inh 1% and POLK inh 0%.
Cc1ccc(CCNC(=O)Cn2nc(C)c3c(C)n(-c4ccc(C)cc4)nc3c2=O)cc1 was read as Pol iota inh -7%, Pol eta inh inconclusive, POLB inh 79µM* and POLK inh -2%.
`O=C1NC(=O)N(Cc2ccc(F)cc2)C(=O)/C1=C/c1cccs1` gave Pol iota inh inconclusive, Pol eta inh inconclusive, APE1 inh 8%, POLB inh 89µM* and POLK inh -13%.
COc1cccc(-c2nc3c(C#N)c[nH]n3c2NC2CCCCC2)c1OC was read as Pol iota inh 33%, Pol eta inh -7%, POLB inh -4% and POLK inh 0%.
For COc1ccc(NCC(=O)N2CCCC2)cc1Cl the results were Pol iota inh 172%, Pol eta inh 1%, APE1 inh -7%, POLB inh 26% and POLK inh 2%.
Screening N=C(N)c1ccc(CS(=O)(=O)F)cc1 returned POLK inh -9%[60.1 µM].
`C=C1C(=O)O[C@H]2[C@H]1[C@H](OC(=O)CC(=O)O[C@@H]1C[C@@H](C)[C@@H]3C=CC(=O)[C@@]3(C)[C@H]3OC(=O)C(=C)[C@H]13)C[C@@H](C)[C@H]1C=CC(=O)[C@]12C` gave Pol iota inh 50µM*, Pol eta inh 20µM*, APE1 inh -4%, POLB inh 50µM* and POLK inh 79µM*.
C=CCN1C(=O)/C(=C\c2ccc(N3CCOCC3)o2)C(=O)NC1=S was read as Pol iota inh inconclusive, Pol eta inh 28µM*, L3MBTL1 block -7%, APE1 inh inconclusive, POLB inh -2% and POLK inh -11%.
`CCOP(=S)(OCC)SCSc1ccc(Cl)cc1` gave APE1 inh inconclusive and POLK inh 15µM*.
For CCOC(=O)N1CCCN(/[N+]([O-])=N/Oc2ccc([N+](=O)[O-])cc2[N+](=O)[O-])CC1 the results were Pol iota inh inconclusive, APE1 inh 2% and POLK inh 0%.
For CCOP(=S)(OCC)Oc1ccc([N+](=O)[O-])cc1 the results were APE1 inh -3%.
COC(=O)NC/C=C\c1nc(CC/C=C\C(=O)O[C@H]2C[C@H]3CC(=O)O[C@@H](/C=C\CC(C)C)C[C@@H]4CC[C@H](C)[C@H](C[C@@H](OC)C[C@H](C2)O3)O4)co1 was read as APE1 inh -11%[12.4 µM].
For C=CC1CC=CCC1 (configuration not stated) the results were APE1 inh -2%.
Screening Cn1ccnc1 returned Pol iota inh -8%[58.9 µM], Pol eta inh 4%[57.1 µM], APE1 inh inconclusive, POLB inh -6%[57.1 µM] and POLK inh 13%[60.1 µM].
`O=C1NC(=O)C(=Cc2ccc(-c3ccc(S(=O)(=O)N4CCOCC4)cc3)o2)C(=O)N1` gave Pol iota inh 25µM*, Pol eta inh -14%, L3MBTL1 block -6%, APE1 inh 24%, POLB inh 20% and POLK inh 0%.
For C=C1CCC(O)C/C1=C\C=C1/CCCC2(C)C1CCC2C(C)CCCC(C)C (configuration not stated) the results were APE1 inh -6% and POLK inh inconclusive.
